High-throughput results from PubChem BioAssay.
The full list was thinned out, with hits kept by preference.
Anaer choline gr = inhibitors of anaerobic choline-dependent gram-negative bacterial growth; AID 1963822; hit rate 0.2% among 55,000; calls only; Gram-negative bacterium anaerobic choline minimal medium, absorbance growth; stronger effect = lower value; call rule not given here
Large screens that a line does not name were inactive; ! = a repeat was not active.

Cc1ccc(CCN2CC(C(=O)N3CCC(Cc4ccccc4)CC3)CC2=O)cc1 (stereo not drawn)	none
CCN(CC)CCCCN1c2ccccc2Oc2ccc(Cl)cc21	Anaer choline gr active
CCOC(=O)c1ccccc1NC(=O)Cn1c(=O)c(CNc2ccc(C)cc2)cc2ccc(OC)cc21	none
O=c1c2ccccc2n2c(SCc3ccccc3)nnc2n1Cc1ccc(F)cc1	none
Cc1nc(C)c(C(=O)Nc2ccc(F)c(Cl)c2)s1	none
CCCCC/C=C\CC1OC1C/C=C\C/C=C\CCCC(=O)O (stereo not drawn)	none
COc1ccc(C2Nc3ccccc3-n3cc4c(=O)n(C)c(=O)n(C)c4c32)c(OC)c1 (stereo not drawn)	Anaer choline gr active
COc1ccc(C(=O)NC(=NCc2ccncc2)Nc2ccccc2)cc1OC	none
CC[N+](CC)(CC)CCOc1cccc(OCC[N+](CC)(CC)CC)c1OCC[N+](CC)(CC)CC	none
CC(C)c1ccc(-c2noc(SCC(=O)NCC3CCCO3)n2)cc1 (stereo not drawn)	Anaer choline gr active
Cc1[nH]c(C)c(S(=O)(=O)N2CCC(C(=O)N(C)C3CCCCC3)CC2)c1C(=O)N1CCCCC1	none
Cc1cc(Sc2ccccc2NC(=O)Nc2ccccc2Br)n2ncnc2n1	none
O=C(Nc1ccc(Cl)cc1)N1CC=C(c2c[nH]c3ccccc23)CC1	none
O=S(=O)(c1ccc(F)cc1)c1nc(-c2ccc(F)cc2)oc1N1CCOCC1	none
Cc1[nH]c(C)c(S(=O)(=O)N2CCC(C(=O)N3CCN(C4CCCCC4)CC3)CC2)c1C(=O)N1CCCCC1	none
COc1ccc(CCNC(=O)c2noc3ncnc(N4CCOCC4)c23)cc1OC	none
CCCn1c(C)ccc(-c2noc(CCCC(=O)NC3CCCC3)n2)c1=O	none
Cc1cccc(NC(=NCc2ccncc2)NC(=O)c2ccc3c(c2)OCO3)c1	Anaer choline gr active
CCc1ccc(NC(=O)N2CC=C(c3c[nH]c4ccccc34)CC2)cc1	none
Cc1cc(N2CCCC2)nc(N2CCN(S(=O)(=O)c3ccc(Br)cc3)CC2)n1	Anaer choline gr active
Cc1ccc(-c2nc(CN3CCCC(C(=O)NCCc4ccccc4)C3)no2)cc1 (stereo not drawn)	none
CC(C)c1ccc(-c2noc(SCC(=O)Nc3ccccc3Cl)n2)cc1	none
CCOC(=O)c1c(NC(=O)CSc2nnc(CNC(=O)Cc3ccc(OC)cc3)n2C)sc2c1CCC2	none
Cc1[nH]c(C)c(S(=O)(=O)N2CCC(C(=O)Nc3ccc(Cl)cc3)CC2)c1C(=O)N1CCCC1	none
Cc1ccc(C)c(NC(=O)N2Cc3c(sc4c3CCN(C)C4)-n3cccc3C2C)c1 (stereo not drawn)	none
COc1ccc(CCN2CC(=O)N(c3ccc(C)cc3)[C@@H]3CS(=O)(=O)C[C@@H]32)cc1OC	none
Cn1c(=O)c2cc(C(=O)NCCC3=CCCCC3)sc2n(C)c1=O	none
Cc1cc(N2CCN(C)CC2)nc(N2CCN(S(=O)(=O)c3ccc(Br)cc3)CC2)n1	none
COc1ccc(OC)c(-c2csc(-c3nnn(-c4cccc(Cl)c4)c3N)n2)c1	none
CCCCCCCCCCC/C=C\C/C=C\CCCC(=O)O	Anaer choline gr active
COC(=O)c1cccc(NC(=NCc2ccncc2)NC(=O)c2ccc3c(c2)OCO3)c1	none
COc1cccc(C2Nc3ccccc3-n3cc4c(=O)n(C)c(=O)n(C)c4c32)c1OC (stereo not drawn)	none
Cc1nc2cccnc2n1-c1cc(C(=O)N2CCC(N3CCCCC3)CC2)ccc1Cl	none
CO[C@H]1/C=C/O[C@@]2(C)Oc3c(C)c(O)c4c(O)c(c(/C=N/N5CCN(C)CC5)c(O)c4c3C2=O)NC(=O)/C(C)=C\C=C\[C@H](C)[C@H](O)[C@@H](C)[C@@H](O)[C@@H](C)[C@H](OC(C)=O)[C@@H]1C	Anaer choline gr active!
CCOCC(=O)Nc1ccc(-c2cn3c(C(=O)N(C)C)csc3n2)cc1	none
COC1C=CO[C@@]2(C)Oc3c(C)c(O)c4c(O)c(c5c(nc6cc(C)ccn65)c4c3C2=O)NC(=O)C(C)=CC=CC(C)C(O)C(C)C(O)C(C)C(OC(C)=O)C1C (stereo partly drawn)	none
CC/C=C\C/C=C\C/C=C\C/C=C\C/C=C\CCCCCC(=O)O	none
O=S(=O)(c1ccc(Br)cc1)N1CCN(c2ccc(N3CCCC3)nn2)CC1	none
COc1ccc(NC(=O)c2nc(-c3ccc(C)cc3)n3c2CCCCC3)cc1Cl	none
O=C(c1cnc2ccc(F)cc2c1Nc1cccc(F)c1)N1CCCCC1	none
Cc1[nH]c(C)c(S(=O)(=O)N2CCC(C(=O)N3CCC(C)CC3)CC2)c1C(=O)N1CCCCC1	none
O=C(CCc1nc(CSc2nnc(-c3ccncc3)o2)no1)Nc1ccc(Br)cc1	none
CCN(CC)CCCNC(=O)CCCN1C(=O)c2cccnc2Oc2ccc(Cl)cc21	none
CCN(CC)CCOc1ccc(Cc2ccccc2)cc1	none
CC(=O)NNC(=O)N1Cc2ccccc2Oc2ccc(Cl)cc21	none
O=C(CC1CCCCC1)Nc1nnc(SCc2nnc(-c3ccccc3)o2)s1	none
COc1cccc(C2Nc3ccccc3-n3c(-c4ccccc4)c4c(=O)n(C)c(=O)n(C)c4c32)c1O (stereo not drawn)	none
COCCNS(=O)(=O)c1cc(-c2nc(C)cs2)n(CC(=O)N2CCCCC2)c1	none
Cc1[nH]c(C)c(S(=O)(=O)N2CCC(C(=O)Nc3ccc(F)c(Cl)c3)CC2)c1C(=O)N1CCCC1	none
COC1C=CO[C@@]2(C)Oc3c(C)c(O)c4c(O)c(c5c(c4c3C2=O)NC2(CCN(CC(C)C)CC2)N=5)=NC(=O)C(C)=CC=CC(C)C(O)C(C)C(O)C(C)C(OC(C)=O)C1C (stereo partly drawn)	none
O=C(NCCCN1CCc2ccccc2C1)c1ccc(Cn2c(=O)c(=O)[nH]c3cccnc32)cc1	none
CCc1ccc(NCc2cc3ccc(OC)cc3n(CC(=O)Nc3ccc4c(c3)OCO4)c2=O)cc1	Anaer choline gr active
COC(=O)c1ccccc1NC(=O)Cn1c(=O)c(CNc2ccccc2)cc2ccc(OC)cc21	none
CCCC(=O)Nc1ccccc1Sc1nc(Cl)nn1Cc1ccccc1	none
CC[N+](CC)(CC)CCOc1ccc(/C=C/c2ccccc2)cc1	Anaer choline gr active!
O=S(=O)(NC1CCCC1)c1ccc(-c2cc(C(F)(F)F)on2)o1	none
CC(C)CCNC(=O)N1CCC2(C1)C(=O)Nc1ccccc12 (stereo not drawn)	none
Cn1c(=O)c2cn3c(c2n(C)c1=O)C(c1ccc(O)c(O)c1)Nc1ccccc1-3 (stereo not drawn)	none
Cc1ccc(NC(=O)CSc2nc(-c3ccc(C(C)C)cc3)no2)cc1	none
Cc1ccc(C2Nc3ccccc3-n3cc4c(=O)n(C)c(=O)n(C)c4c32)c(O)c1 (stereo not drawn)	Anaer choline gr active
Cn1c(=O)n(CC(=O)N2CCCC2)c(=O)c2cc(S(=O)(=O)N3CCOCC3)ccc21	none
O=C(CCC(=O)N1CC=C(c2c[nH]c3ccccc23)CC1)NCc1cccc(Cl)c1	Anaer choline gr active
Cc1[nH]c(C)c(S(=O)(=O)N2CCC(C(=O)Nc3ccc(F)cc3)CC2)c1C(=O)N1CCCC1	Anaer choline gr active
Cc1[nH]c(C)c(S(=O)(=O)N2CCC(C(=O)N3CCN(C4CCCCC4)CC3)CC2)c1C(=O)N1CCCC1	Anaer choline gr active
COc1ccc(C2CC(=O)C3=C(C2)Nc2onc(C)c2C3c2ccc(F)cc2)cc1OC (stereo not drawn)	none
CCOc1cccc(C2Nc3ccccc3-n3cc4c(=O)n(C)c(=O)n(C)c4c32)c1O (stereo not drawn)	none
COc1ccc(C(=O)Nc2cccc(-c3cn4ccsc4n3)c2)cc1	none
